Reference: PubChem BioAssay (Tox21)
Results filed as inconclusive are left out. Active and inactive are the calls of the source. Unless noted, calls follow the shape of the dose curve; as a rule, active = well fitted curve in the direction sought with a large enough effect in the repeat runs; inconclusive = weak or mixed curves; inactive = no such curve, though single readings can be large; an effect the other way counts as inactive or inconclusive.

Experiments:
[1] = qHTS assay to identify small molecule agonists of the peroxisome proliferator-activated receptor delta (PPARd) signaling pathway - cell viability counter screen (AID 743211); also: nearly all actives have a fitted effect of over 55% in size
Summary of the method: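 qHTS cell viability: PPARd-bla HEK293H; 17 h cpd, 37C; CellTiter-Glo, luminescence at 30 min RT.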

[2] = target: Peroxisome proliferator-activated receptor delta (Homo sapiens) (UniProt Q03181); experiment: qHTS assay to identify small molecule agonists of the peroxisome proliferator-activated receptor delta (PPARd) signaling pathway (AID 743212; calls by dose curve)
Summary of the method: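 A PPARd-bla HEK293H line with beta-lactamase under an Upstream Activator Sequence is treated with compounds at 37 C. Substrate loading for 2 h at room temperature precedes the fluorescence measurement.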

[3] = qHTS assay to identify small molecule antagonists of the peroxisome proliferator-activated receptor delta (PPARd) signaling pathway - cell viability counter screen (AID 743213); also: nearly all actives have a fitted effect of over 50% in size
Summary of the method: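 In this counter screen, HEK293H cells carrying a UAS-beta-lactamase reporter are co-treated with test compounds and 300 nM L165041 (final) for 17 h at 37 C; cell viability is quantified by CellTiter-Glo luminescence.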

[4] = target: Peroxisome proliferator-activated receptor delta (Homo sapiens) (UniProt Q03181); experiment: qHTS assay to identify small molecule antagonists of the peroxisome proliferator-activated receptor delta (PPARd) signaling pathway (AID 743215; active = well fitted inhibition curve with a large enough effect in the signal ratio in the repeat runs, not every such curve was filed as active; the % refers to the signal ratio;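 also: cells stimulated with agonist L165041 at 300 nM final during compound exposure; series mostly up to about 62 µM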)
Summary of the method: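 With L165041 present at 300 nM final, compounds were incubated 17 h at 37 C on PPARd UAS-bla HEK293H cells. A FRET-based beta-lactamase substrate was then applied for 2 h at room temperature and fluorescence intensity recorded.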

[5] = target: Bile acid receptor (Homo sapiens) (UniProt Q96RI1); experiment: qHTS assay to identify small molecule antagonists of the farnesoid-X-receptor (FXR) signaling pathway (AID 743217; active = well fitted inhibition curve with a large enough effect in the signal ratio in the repeat runs, not every such curve was filed as active; the % refers to the signal ratio)
Summary of the method: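 In this cell-based antagonist screen, inhibition of CDCA-driven (50 uM final) UAS-beta-lactamase expression in HEK 293T cells was measured by FRET fluorescence following 16 h compound exposure at 37 °C.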

[6] = qHTS assay to identify small molecule agonists of the farnesoid-X-receptor (FXR) signaling pathway - cell viability counter screen (AID 743218); also: nearly all actives have a fitted effect of over 45% in size; also: potency is read from the fitted curve at half-maximal effect
Summary of the method: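 After 16 h at 37 C with test compounds, FXR-bla HEK 293T cells were given LiveBLAzer B/G substrate for 2 h at RT and then CellTiter-Glo; luminescence was taken after 30 min.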

[7] = target: Bile acid receptor (Homo sapiens) (UniProt Q96RI1); experiment: qHTS assay to identify small molecule agonists of the farnesoid-X-receptor (FXR) signaling pathway (AID 743220; active = well fitted activation curve with a large enough effect in the signal ratio in the repeat runs, not every such curve was filed as active; the % refers to the signal ratio; also: potency is read from the fitted curve at half-maximal effect)
Summary of the method: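 Beta-lactamase reporter under UAS control in GeneBLAzer FXR HEK 293T cells (5000/well) measured with LiveBLAzer FRET substrate after 2 h at room temperature. Compound exposure lasted 16 h at 37C.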

[8] = qHTS assay to identify small molecule antagonists of the farnesoid-X-receptor (FXR) signaling pathway - cell viability counter screen (AID 743221; active = well fitted cell-killing curve with a large enough effect in the repeat runs, not every such curve was filed as active; also: nearly all actives have a fitted effect of over 50% in size)
Summary of the method: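 After a 5 h settling period, FXR-bla HEK 293T cells receive compound and chenodeoxycholic acid (50 uM final) and incubate 16 h at 37 C; CellTiter-Glo luminescence, read after 30 min at room temperature, reports cell viability.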

[9] = target: Vitamin D3 receptor (Homo sapiens) (UniProt P11473); experiment: qHTS assay to identify small molecule agonists of the vitamin D receptor (VDR) signaling pathway (AID 743222; calls by dose curve)
Summary of the method: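 VDR-bla cells were seeded, left 4 h, treated with compounds in DMSO for 16 h, incubated 2 h at RT with B/G FRET substrate, and read for fluorescence.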

[10] = target: Vitamin D3 receptor (Homo sapiens) (UniProt P11473); experiment: qHTS assay to identify small molecule antagonists of the vitamin D receptor (VDR) signaling pathway (AID 743223; active = well fitted inhibition curve with a large enough effect in the signal ratio in the repeat runs, not every such curve was filed as active; the % refers to the signal ratio)
Summary of the method: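 Reporter line VDR-bla; stimulus 1alpha,25-(OH)2 vitamin D3, 3 nM final; compound co-addition, 16 h 37C/5% CO2; LiveBLAzer B/G substrate 2 h RT; fluorescence intensity.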

Measured: Potency

Vitamin D3 receptor (Homo sapiens), sequence (P11473 whole entry, looked up): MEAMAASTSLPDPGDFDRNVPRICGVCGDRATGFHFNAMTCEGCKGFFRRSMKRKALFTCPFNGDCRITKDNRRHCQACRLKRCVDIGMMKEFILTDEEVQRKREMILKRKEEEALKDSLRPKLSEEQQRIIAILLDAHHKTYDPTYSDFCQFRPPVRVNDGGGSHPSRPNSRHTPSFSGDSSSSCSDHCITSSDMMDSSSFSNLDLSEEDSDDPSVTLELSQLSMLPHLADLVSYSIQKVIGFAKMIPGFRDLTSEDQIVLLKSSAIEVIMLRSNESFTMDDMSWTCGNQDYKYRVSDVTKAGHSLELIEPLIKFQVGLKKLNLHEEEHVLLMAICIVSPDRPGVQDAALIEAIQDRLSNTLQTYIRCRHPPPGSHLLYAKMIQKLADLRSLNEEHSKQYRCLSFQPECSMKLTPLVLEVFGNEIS
Bile acid receptor (Homo sapiens), sequence (Q96RI1 whole entry, looked up): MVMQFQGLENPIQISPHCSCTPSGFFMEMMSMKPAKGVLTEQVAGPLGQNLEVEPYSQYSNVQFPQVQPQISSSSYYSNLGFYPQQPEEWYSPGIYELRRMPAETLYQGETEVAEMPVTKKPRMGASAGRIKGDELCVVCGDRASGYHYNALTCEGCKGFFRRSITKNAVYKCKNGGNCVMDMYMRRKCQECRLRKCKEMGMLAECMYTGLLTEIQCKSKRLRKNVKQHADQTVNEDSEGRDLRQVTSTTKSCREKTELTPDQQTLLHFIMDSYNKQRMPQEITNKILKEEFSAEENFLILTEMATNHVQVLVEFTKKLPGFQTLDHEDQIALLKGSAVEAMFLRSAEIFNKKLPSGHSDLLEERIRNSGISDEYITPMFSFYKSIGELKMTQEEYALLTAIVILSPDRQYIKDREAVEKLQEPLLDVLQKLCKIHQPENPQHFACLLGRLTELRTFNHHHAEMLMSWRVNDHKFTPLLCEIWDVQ
Peroxisome proliferator-activated receptor delta (Homo sapiens), sequence (Q03181 whole entry, looked up): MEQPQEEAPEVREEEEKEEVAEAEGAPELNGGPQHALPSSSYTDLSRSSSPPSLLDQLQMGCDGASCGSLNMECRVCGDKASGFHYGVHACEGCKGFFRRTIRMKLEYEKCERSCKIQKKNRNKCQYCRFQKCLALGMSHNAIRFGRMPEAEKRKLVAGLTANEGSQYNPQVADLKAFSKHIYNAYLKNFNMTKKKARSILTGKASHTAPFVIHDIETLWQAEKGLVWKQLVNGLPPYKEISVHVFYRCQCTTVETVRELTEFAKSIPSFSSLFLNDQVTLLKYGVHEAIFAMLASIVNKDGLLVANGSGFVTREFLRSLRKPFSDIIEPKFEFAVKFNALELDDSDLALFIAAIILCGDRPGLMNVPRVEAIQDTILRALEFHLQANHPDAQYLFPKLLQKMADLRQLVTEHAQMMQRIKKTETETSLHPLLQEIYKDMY

C[C@@H](O)[C@H]1C(=O)N2C(C(=O)O)=C(SCCN=CN)C[C@H]12
not listed: [9] | [10]
inactive: all other assays above

COc1cc(N)ccc1C
inactive: all assays above

NNc1nnc(NN)c2ccccc12
not listed: [6] | [9] | [10]
inactive: all other assays above

OCCCCC(O)CO (stereo not given)
inactive: all assays above

CN(C)c1ccc(C=O)cc1
not listed: [10]
inactive: all other assays above

COCCOCCOCCOCCO
not listed: [9] | [10]
inactive: all other assays above

CC(C)C(=O)OCCc1ccccc1
inactive: all assays above

O=C(O)CCSSCCC(=O)O
inactive: all assays above

CCCC(=O)C(C)=O
not listed: [10]
inactive: all other assays above

O=C1c2ccccc2C(=O)C1c1ccccc1
not listed: [9] | [10]
inactive: all other assays above

O=C(CS(=O)Cc1ccco1)NC/C=C\COc1cc(CN2CCCCC2)ccn1 (stereo not given)
inactive: all assays above

C=CCCCCCCCCCCCC
not listed: [10]
inactive: all other assays above

CCCC/C=C/C=C\C=O
inactive: all assays above

CCN(C)C(=O)Oc1cccc([C@H](C)N(C)C)c1
not listed: [9] | [10]
inactive: all other assays above

CC(CN)CC(C)(C)CCN (stereo not given)
inactive: all assays above

CCCCCCCC/C=C\CCCCCCCC(=O)OCCCC
not listed: [10]
inactive: all other assays above

CC(C)NCC(O)COc1ccc(COCCOC(C)C)cc1 (stereo not given)
not listed: [6] | [10]
inactive: all other assays above

CCCCCCCCC1CCC(=O)O1 (stereo not given)
not listed: [10]
inactive: all other assays above

c1ccc2c(c1)ccc1c3ccccc3ccc21
inactive: all assays above

OC[C@H](Cc1cccc(O)c1)[C@H](CO)Cc1cccc(O)c1
not listed: [6] | [9] | [10]
inactive: all other assays above

BrCCCCCBr
inactive: all assays above

C[C@H](N)[C@H](O)c1cccc(O)c1
not listed: [9] | [10]
inactive: all other assays above

NC(CO)C(=O)NNCc1ccc(O)c(O)c1O (stereo not given)
inactive: all assays above

CCCCCCCCC(=O)Cl
not listed: [6] | [10]
inactive: all other assays above

CN1C(C)(C)CCCC1(C)C
not listed: [10]
inactive: all other assays above

CC(=O)c1sc(C)nc1C
not listed: [10]
inactive: all other assays above

Cc1nc2n(c(=O)c1CCN1CCC(c3noc4cc(F)ccc34)CC1)CCC[C@H]2O
inactive: all assays above

Cc1cccc2nccnc12
not listed: [9]
inactive: all other assays above

CN(CCOc1ccc(NS(C)(=O)=O)cc1)CCc1ccc(NS(C)(=O)=O)cc1
not listed: [6] | [9] | [10]
inactive: all other assays above

C[C@@H](Oc1ccc(CNC(=O)c2cccnc2Oc2ccc3c(c2)OCO3)c(F)c1)C(=O)O
not listed: [10]
inactive: all other assays above

N[C@@H](COP(=O)(O)O)C(=O)O
not listed: [10]
inactive: all other assays above

CC(=C(CCOC(=O)C(C)C)SSC(CCOC(=O)C(C)C)=C(C)N(C=O)Cc1cnc(C)nc1N)N(C=O)Cc1cnc(C)nc1N
inactive: all assays above

CN(C)CCOCCO
not listed: [6] | [9] | [10]
inactive: all other assays above

COc1ccc(Br)c(C)c1
not listed: [9] | [10]
inactive: all other assays above

C#CC(C)N(C)C(=O)Nc1ccc(Cl)cc1 (stereo not given)
active: [6] 0.436 µM
not listed: [10]
inactive: all other assays above

O=C(O)c1ccc(Cl)cc1Cl
inactive: all assays above

CCN1CCc2nc(N)oc2CC1
not listed: [6] | [9] | [10]
inactive: all other assays above

NCCS
not listed: [6] | [7]
inactive: all other assays above

CCOC(=O)/C=C/c1ccccc1
not listed: [5] | [7] | [10]
inactive: all other assays above

Cc1c(I)c(=O)n(-c2ccccc2)n1C
inactive: [1] | [2] | [3] | [4] | [6] | [8]

O=C1c2cccc3c2[C@H](CCC3)CN1[C@@H]1CN2CCC1CC2
not listed: [5] | [7]
inactive: all other assays above

CC(C)CCCC(C)(C)O
not listed: [5] | [7]
inactive: all other assays above

CC(=O)NCCCCCC(=O)O
not listed: [5] | [7] | [10]
inactive: all other assays above

COc1ccc2c(c1)C(=O)N(CCc1ccc(S(=O)(=O)NC(=O)NC3CCCCC3)cc1)C(=O)C2(C)C
active: [7] 26.6 µM
not listed: [5] | [9]
inactive: all other assays above

Cc1[nH]cnc1-c1ccc(Cl)cc1
inactive: [1] | [2] | [3] | [4] | [6] | [8]

COc1ccc(S(=O)(=O)N2c3ccc(Cl)cc3[C@@](O)(c3ccccc3Cl)[C@H]2C(=O)N2CCC[C@@H]2C(N)=O)cc1OC
inactive: [1] | [2] | [3] | [4] | [6] | [8]

CC(C)(C)c1nnc(NS(=O)(=O)c2ccc(N)cc2)s1
not listed: [5] | [7] | [10]
inactive: all other assays above

CCC(C)NC(N)=O (stereo not given)
not listed: [5] | [7] | [10]
inactive: all other assays above

O=C1c2ccccc2C(=O)c2cc(S(=O)(=O)O)ccc21
not listed: [5] | [7] | [10]
inactive: all other assays above

C[C@H](CCC(=O)O)[C@H]1CC[C@H]2[C@@H]3C(=O)C[C@@H]4CC(=O)CC[C@]4(C)[C@H]3CC(=O)[C@]12C
not listed: [5] | [7]
inactive: all other assays above

C=COCCOCCOCCOC=C
not listed: [5] | [7]
inactive: all other assays above

O=C(NCCN1CCOCC1)c1ccc(Cl)cc1
not listed: [6] | [7] | [10]
inactive: all other assays above

CCCCCCN
not listed: [5] | [7]
inactive: all other assays above

Nc1nnc(-c2cccc(Cl)c2Cl)c(N)n1
not listed: [6] | [9]
inactive: all other assays above

COCCOCCOCCOCCOCCO
not listed: [5] | [7]
inactive: all other assays above
